# Measured values reported in PubChem BioAssay (EPA / NIEHS).
# Results filed as inconclusive are left out. Calls of active or inactive are those of the source. Rule for the calls, unless noted: active = hit-call score of the fitted dose curve at least 0.9, where 1 is the maximum; inconclusive = response in the unintended direction; inactive = score below 0.9.
# Key:
# [1] = biological target: Estrogen receptor (Homo sapiens) (UniProt P03372); assay: ATG_ERa_TRANS: Attagene TRANS-FACTORIAL HepG2 Assay for human Estrogen Receptor alpha (ERa) (AID 2282970); conditions: HepG2 Attagene TRANS ERa GAL4 reporter, mRNA
# Procedure, shortened: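 After 24 h of compound treatment, RNA from HepG2 cells bearing transfected GAL4-UAS reporter constructs is converted to cDNA, amplified and fluorescently labelled. Capillary electrophoresis resolves the ERa-linked reporter; DMSO serves as negative control.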
# [2] = biological target: X-box-binding protein 1 (Homo sapiens) (UniProt P17861); assay: ATG_Xbp1_CIS: Attagene CIS-FACTORIAL HepG2 Assay for human X-box Binding Protein 1 (XBP1) (AID 2282972; active = hit-call score of the fitted dose curve at least 0.9, where 1 is the maximum; inactive = score below 0.9); conditions: HepG2 XBP1 cis-element reporter, Attagene multiplex; actives raise or lower the signal
# Procedure, shortened: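 HepG2, transient MRTU transfection (cis-promoter driven), 24 h compound exposure. Total RNA → oligo(dT) RT → PCR → 6-FAM labeling → HpaI cut → CE. Bidirectional fit vs DMSO.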
# [3] = biological target: Estrogen-related receptor gamma (Homo sapiens) (UniProt P62508); assay: ATG_ERRg_TRANS: Attagene TRANS-FACTORIAL HepG2 Assay for human Estrogen-Related Receptor gamma (ERRg) (AID 2282977); conditions: HepG2 Attagene TRANS reporter, ERRg transactivation;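 note: hits increase reporter signal over DMSO so potencies reflect activators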
# Procedure, shortened: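 HepG2 cells transiently transfected with multiplexed GAL4-UAS reporter units and chimeric NR-Gal4 constructs were exposed to test chemicals for 24 h. Reporter mRNA was measured by RT-PCR, 6-FAM primer extension, HpaI digestion and capillary electrophoresis; gain-of-signal versus DMSO.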
# [4] = biological target: Oxysterols receptor LXR-beta (Homo sapiens) (UniProt P55055); assay: ATG_LXRb_TRANS: Attagene TRANS-FACTORIAL HepG2 Assay for human Liver X Receptor beta (LXRb) (AID 2282981); conditions: HepG2 Attagene TRANS GAL4-LXRb reporter, mRNA
# Procedure, shortened: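 HepG2 cells transiently transfected with multiple reporter transcription units carrying chimeric NR-Gal4 proteins acting on GAL4-UAS reporters; compound exposure 24 h. Reporter mRNA quantified by RT-PCR, 6-FAM labelling, HpaI digestion and capillary electrophoresis; gain of signal versus DMSO.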
# [5] = ATG_M_06_TRANS: Attagene TRANS-FACTORIAL HepG2 Assay for M06 Transcription Factor (Internal Marker) (AID 2282983); conditions: HepG2 Attagene TRANS M06 internal marker reporter
# Procedure, shortened: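 After a 24 h chemical treatment of transfected HepG2, RNA underwent DNase I treatment, reverse transcription and reporter-specific PCR; labelled, HpaI-digested products were sized by capillary electrophoresis. Signal increase relative to DMSO defined activity.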
# [6] = biological target: Transcriptional activator Myb (Homo sapiens) (UniProt P10242); assay: ATG_Myb_CIS: Attagene CIS-FACTORIAL HepG2 Assay for human Myeloblastosis (Myb) Proto-Oncogene Transcription Factor (AID 2282986; active = hit-call score of the fitted dose curve at least 0.9, where 1 is the maximum; inactive = score below 0.9); conditions: HepG2 Attagene CIS-FACTORIAL Myb reporter transcription; actives raise or lower the signal
# Procedure, shortened: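 Reporter mRNA is quantified by RT-PCR and capillary electrophoresis 24 h after dosing HepG2 cells transfected with cis-regulated reporter units, which track endogenous transcription factor activity. Gain and loss of signal are fitted versus DMSO baseline.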
# [7] = biological target: Nuclear respiratory factor 1 (Homo sapiens) (UniProt Q16656); assay: ATG_NRF1_CIS: Attagene CIS-FACTORIAL HepG2 Assay for human Nuclear Respiratory Factor 1 (NRF1) Orphan Gene (AID 2282987; active = hit-call score of the fitted dose curve at least 0.9, where 1 is the maximum; inactive = score below 0.9); conditions: HepG2 NRF1 cis-element reporter, Attagene multiplex; actives raise or lower the signal
# Procedure, shortened: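 Endogenous NRF1-driven reporter transcription in transfected HepG2 cells after 24 h treatment. Readout: RT-PCR products, 6-FAM labelled and resolved by capillary electrophoresis; changes fitted both directions relative to DMSO.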
# [8] = ATG_NFI_CIS: Attagene CIS-FACTORIAL HepG2 Assay for human Nuclear Factor I (NFI) (AID 2282989; active = hit-call score of the fitted dose curve at least 0.9, where 1 is the maximum; inactive = score below 0.9); conditions: HepG2 cis-regulatory reporter, NFI response element transcription; actives raise or lower the signal
# Procedure, shortened: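 HepG2, transient MRTU, 24 h exposure; RNA→cDNA→PCR→FAM label→HpaI→CE fluorescence. Bidirectional fit, DMSO = baseline.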
# [9] = biological target: Myc proto-oncogene protein (Homo sapiens) (UniProt P01106); assay: ATG_Myc_CIS: Attagene CIS-FACTORIAL HepG2 Assay for human Myelocytomatosis (Myc) Proto-Oncogene Transcription Factor (AID 2282990; active = hit-call score of the fitted dose curve at least 0.9, where 1 is the maximum; inactive = score below 0.9); conditions: HepG2, Attagene cis-reporter transcription factor activity; actives raise or lower the signal
# Procedure, shortened: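 Multiplexed cis-reporter transcription in HepG2 cells after 24 h chemical treatment. Reporter mRNA measured by RT-PCR and capillary electrophoresis fluorescence; activity fitted bidirectionally against DMSO control.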
# [10] = biological target: Steroid hormone receptor ERR1 (Homo sapiens) (UniProt P11474); assay: ATG_ERRa_TRANS: Attagene TRANS-FACTORIAL HepG2 Assay for human Estrogen-Related Receptor alpha (ERRa) (AID 2282971); conditions: HepG2 Attagene TRANS reporter, ERRa transactivation
# Procedure, shortened: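 Transfected HepG2, 24 h dosing, ERRa-Gal4 chimera driving GAL4-UAS reporter. Readout: reporter mRNA via RT-PCR plus capillary electrophoresis (fluorescence). Positive direction vs DMSO control.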
# [11] = ATG_GAL4_TRANS: Attagene TRANS-FACTORIAL HepG2 Assay for GAL4 (Internal Marker) (AID 2282976); conditions: HepG2 Attagene TRANS GAL4 internal marker reporter
# Procedure, shortened: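 RT-PCR/capillary electrophoresis readout of reporter mRNA. HepG2, transient MRTU transfection (GAL4-UAS reporters), 24 h compound exposure. Background-control endpoint, positive direction vs DMSO baseline.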
# [12] = biological target: Glucocorticoid receptor (Homo sapiens) (UniProt P04150); assay: ATG_GR_TRANS: Attagene TRANS-FACTORIAL HepG2 Assay for human Glucocorticoid Receptor (GR) (AID 2282978); conditions: HepG2 Attagene TRANS GR reporter, mRNA transcription;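 note: activators score as hits since higher reporter transcript over DMSO is fitted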
# Procedure, shortened: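 Readout is reporter transcript from a chimeric GR-Gal4 acting on GAL4-UAS in transfected human HepG2 liver cells after 24 h exposure, quantified by RT-PCR and capillary electrophoresis. Activation fitted upward against DMSO.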
# [13] = biological target: Bile acid receptor (Homo sapiens) (UniProt Q96RI1); assay: ATG_FXR_TRANS: Attagene TRANS-FACTORIAL HepG2 Assay for Farnesoid X Receptor (FXR) (AID 2282979); conditions: HepG2 Attagene TRANS FXR-GAL4 reporter transcription;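 note: hits raise reporter mRNA above DMSO so AC50 marks FXR activation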
# Procedure, shortened: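 Read-out: fluorescent reporter transcripts quantified by capillary electrophoresis after RT-PCR of total RNA. Source cells were HepG2 transiently carrying chimeric NR-GAL4 plus GAL4-UAS reporter units, dosed 24 h. Activity fitted upward relative to DMSO baseline.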
# [14] = biological target: Androgen receptor (Homo sapiens) (UniProt P10275); assay: ATG_AR_TRANS: Attagene TRANS-FACTORIAL HepG2 Assay for human Androgen Receptor (AR) (AID 2282973); conditions: HepG2 Attagene TRANS-FACTORIAL AR reporter transcription
# Procedure, shortened: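 Readout is reporter transcript abundance, quantified by fluorescent RT-PCR products separated on capillary electrophoresis. Human HepG2 liver cells carried transiently transfected NR-Gal4 chimera plus GAL4-UAS reporter constructs and were dosed for 24 h; activity scored upward versus DMSO.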
# [15] = ATG_M_32_TRANS: Attagene TRANS-FACTORIAL HepG2 Assay for M32 Transcription Factor (Internal Marker) (AID 2282984); conditions: HepG2 Attagene TRANS M32 internal marker reporter;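 note: transcript level of a background control reporter unit measured by RT-PCR and capillary electrophoresis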
# Procedure, shortened: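 HepG2 cells transiently transfected with multiple GAL4-UAS reporter transcription units, dosed for 24 hours; reporter mRNA quantified by RT-PCR, 6-FAM primer extension, HpaI digestion and capillary electrophoresis. Gain-of-signal fitted versus DMSO baseline; internal background-control marker.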
# [16] = biological target: Nuclear receptor subfamily 4 group A member 2 (Homo sapiens) (UniProt P43354); assay: ATG_NURR1_TRANS: Attagene TRANS-FACTORIAL HepG2 Assay for human Nuclear Receptor Related Protein 1 (NURR1) (AID 2282985); conditions: HepG2 Attagene TRANS reporter, mRNA readout
# Procedure, shortened: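 HepG2 cells transiently transfected with GAL4-UAS reporter units and chimeric NR-Gal4 constructs; chemical exposure 24 h. Reporter mRNA quantified by RT-PCR, fluorescent labelling and capillary electrophoresis; gain of signal fitted relative to DMSO baseline.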
# [17] = biological target: Hepatocyte nuclear factor 4-alpha (Homo sapiens) (UniProt P41235); assay: ATG_HNF4a_TRANS: Attagene TRANS-FACTORIAL HepG2 Assay for human Hepatocyte Nuclear Factor 4 alpha (HNF4a) (AID 2282982); conditions: HepG2 HNF4a transactivation reporter, mRNA readout
# Procedure, shortened: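 HepG2 cells transiently transfected with multiplexed GAL4-UAS reporter units responsive to chimeric NR-GAL4 proteins; compound exposure 24 h. Reporter mRNA quantified by RT-PCR, 6-FAM labelling, HpaI digestion and capillary electrophoresis; gain of signal versus DMSO baseline.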
# [18] = ATG_M_19_TRANS: Attagene TRANS-FACTORIAL HepG2 Assay for M19 Transcription Factor (Internal Marker) (AID 2282974); conditions: HepG2 Attagene TRANS-FACTORIAL M19 internal marker reporter
# Procedure, shortened: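 Background-control readout: after 24 h chemical exposure of transfected HepG2 carrying GAL4-driven reporter units, RNA was reverse-transcribed, amplified, fluorescently labeled and sized by capillary electrophoresis; gain-of-signal fit against DMSO.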
# [19] = biological target: Oxysterols receptor LXR-alpha (Homo sapiens) (UniProt Q13133); assay: ATG_LXRa_TRANS: Attagene TRANS-FACTORIAL HepG2 Assay for human Liver X Receptor alpha (LXRa) (AID 2282980); conditions: HepG2 Attagene TRANS reporter, LXRa transactivation
# Procedure, shortened: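 Read-out: reporter transcript levels by RT-PCR plus capillary electrophoresis, fluorescence intensity. Transiently transfected HepG2, exogenous NR-GAL4 chimera, GAL4-UAS reporters; 24 h compound exposure. Activity = increase over DMSO negative control.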
# Chain of Nuclear respiratory factor 1 (Homo sapiens) (Q16656 whole entry, looked up): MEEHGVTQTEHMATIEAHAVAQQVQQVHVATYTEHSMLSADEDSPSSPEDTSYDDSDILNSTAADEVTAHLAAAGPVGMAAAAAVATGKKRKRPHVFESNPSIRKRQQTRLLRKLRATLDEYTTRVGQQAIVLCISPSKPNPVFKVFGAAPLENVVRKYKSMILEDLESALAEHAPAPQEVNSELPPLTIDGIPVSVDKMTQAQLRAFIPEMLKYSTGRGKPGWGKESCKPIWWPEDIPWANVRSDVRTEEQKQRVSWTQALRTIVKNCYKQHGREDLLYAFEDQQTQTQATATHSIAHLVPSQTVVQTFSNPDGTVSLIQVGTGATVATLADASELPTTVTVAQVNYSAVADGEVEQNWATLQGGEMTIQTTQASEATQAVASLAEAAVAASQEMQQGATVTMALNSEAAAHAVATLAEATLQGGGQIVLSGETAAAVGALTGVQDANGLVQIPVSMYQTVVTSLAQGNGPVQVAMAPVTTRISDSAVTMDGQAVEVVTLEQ
# Chain of Glucocorticoid receptor (Homo sapiens) (P04150 whole entry, looked up, the tested form may be a part): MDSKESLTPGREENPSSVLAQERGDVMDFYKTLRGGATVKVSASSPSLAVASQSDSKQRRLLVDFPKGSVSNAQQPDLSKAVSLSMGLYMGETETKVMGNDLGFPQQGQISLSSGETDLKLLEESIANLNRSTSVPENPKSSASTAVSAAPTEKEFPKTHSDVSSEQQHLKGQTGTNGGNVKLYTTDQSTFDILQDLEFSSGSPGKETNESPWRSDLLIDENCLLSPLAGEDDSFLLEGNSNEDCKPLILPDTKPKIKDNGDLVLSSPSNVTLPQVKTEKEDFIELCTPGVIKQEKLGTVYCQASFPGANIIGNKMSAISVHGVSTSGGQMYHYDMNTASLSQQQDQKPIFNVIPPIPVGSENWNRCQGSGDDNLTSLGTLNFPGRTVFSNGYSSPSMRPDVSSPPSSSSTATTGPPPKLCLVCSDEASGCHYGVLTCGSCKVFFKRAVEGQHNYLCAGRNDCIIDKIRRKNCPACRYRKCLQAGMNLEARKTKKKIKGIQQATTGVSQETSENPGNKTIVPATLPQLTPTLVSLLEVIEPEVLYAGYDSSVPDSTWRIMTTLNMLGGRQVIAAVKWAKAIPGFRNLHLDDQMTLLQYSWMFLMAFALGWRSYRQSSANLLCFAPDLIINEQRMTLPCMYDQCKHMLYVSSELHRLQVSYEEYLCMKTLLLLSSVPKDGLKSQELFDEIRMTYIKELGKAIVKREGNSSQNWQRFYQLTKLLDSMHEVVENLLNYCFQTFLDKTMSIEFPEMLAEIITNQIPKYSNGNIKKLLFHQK
# Chain of X-box-binding protein 1 (Homo sapiens) (P17861 whole entry, looked up): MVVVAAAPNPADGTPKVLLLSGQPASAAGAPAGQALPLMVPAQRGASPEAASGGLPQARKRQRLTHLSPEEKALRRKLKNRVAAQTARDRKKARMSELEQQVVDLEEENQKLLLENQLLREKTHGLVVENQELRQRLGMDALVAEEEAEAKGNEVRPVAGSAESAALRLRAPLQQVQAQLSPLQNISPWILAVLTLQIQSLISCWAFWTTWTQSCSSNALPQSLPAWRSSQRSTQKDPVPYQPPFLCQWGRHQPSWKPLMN
# Chain of Estrogen-related receptor gamma (Homo sapiens) (P62508 whole entry, looked up, the tested form may be a part): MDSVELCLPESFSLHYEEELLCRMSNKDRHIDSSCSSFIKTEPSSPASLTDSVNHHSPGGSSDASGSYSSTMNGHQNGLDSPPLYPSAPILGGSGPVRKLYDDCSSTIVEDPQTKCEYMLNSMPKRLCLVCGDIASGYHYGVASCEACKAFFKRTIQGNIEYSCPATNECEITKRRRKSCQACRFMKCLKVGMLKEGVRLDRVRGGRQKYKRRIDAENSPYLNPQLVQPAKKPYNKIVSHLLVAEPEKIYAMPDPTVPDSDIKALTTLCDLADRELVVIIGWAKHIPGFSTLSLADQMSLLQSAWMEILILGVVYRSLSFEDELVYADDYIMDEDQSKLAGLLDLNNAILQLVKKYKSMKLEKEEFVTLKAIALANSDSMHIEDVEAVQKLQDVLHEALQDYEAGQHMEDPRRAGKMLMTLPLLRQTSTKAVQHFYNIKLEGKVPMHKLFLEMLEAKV
# Chain of Myc proto-oncogene protein (Homo sapiens) (P01106 whole entry, looked up): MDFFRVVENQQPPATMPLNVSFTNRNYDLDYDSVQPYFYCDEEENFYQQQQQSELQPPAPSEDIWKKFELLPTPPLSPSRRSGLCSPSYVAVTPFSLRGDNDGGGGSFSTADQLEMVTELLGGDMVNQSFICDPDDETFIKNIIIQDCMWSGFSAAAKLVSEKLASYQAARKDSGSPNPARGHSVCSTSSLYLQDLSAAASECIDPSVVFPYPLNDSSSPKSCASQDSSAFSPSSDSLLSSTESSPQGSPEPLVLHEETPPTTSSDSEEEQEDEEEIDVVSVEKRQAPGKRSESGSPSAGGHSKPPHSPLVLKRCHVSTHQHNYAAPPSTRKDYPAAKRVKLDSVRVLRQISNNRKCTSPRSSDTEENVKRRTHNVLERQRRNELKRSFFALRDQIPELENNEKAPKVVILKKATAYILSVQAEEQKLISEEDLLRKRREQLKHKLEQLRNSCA
# Chain of Transcriptional activator Myb (Homo sapiens) (P10242 whole entry, looked up): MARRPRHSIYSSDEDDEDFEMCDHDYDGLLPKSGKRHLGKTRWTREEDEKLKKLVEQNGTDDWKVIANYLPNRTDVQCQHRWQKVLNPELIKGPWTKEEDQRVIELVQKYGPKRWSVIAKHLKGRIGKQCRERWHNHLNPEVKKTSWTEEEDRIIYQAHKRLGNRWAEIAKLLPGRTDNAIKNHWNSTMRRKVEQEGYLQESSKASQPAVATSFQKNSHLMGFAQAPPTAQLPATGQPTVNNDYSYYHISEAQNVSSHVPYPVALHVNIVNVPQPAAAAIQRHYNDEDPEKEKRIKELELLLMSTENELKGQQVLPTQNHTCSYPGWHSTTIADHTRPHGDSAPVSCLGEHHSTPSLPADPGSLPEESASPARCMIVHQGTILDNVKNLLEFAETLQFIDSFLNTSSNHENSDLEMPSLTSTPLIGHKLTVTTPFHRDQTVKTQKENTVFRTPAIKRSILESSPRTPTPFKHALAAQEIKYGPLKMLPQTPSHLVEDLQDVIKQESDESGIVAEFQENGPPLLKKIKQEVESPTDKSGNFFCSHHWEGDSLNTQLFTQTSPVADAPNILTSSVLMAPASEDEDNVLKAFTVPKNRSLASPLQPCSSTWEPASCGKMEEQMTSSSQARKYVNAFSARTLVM
# Chain of Oxysterols receptor LXR-beta (Homo sapiens) (P55055 whole entry, looked up, the tested form may be a part): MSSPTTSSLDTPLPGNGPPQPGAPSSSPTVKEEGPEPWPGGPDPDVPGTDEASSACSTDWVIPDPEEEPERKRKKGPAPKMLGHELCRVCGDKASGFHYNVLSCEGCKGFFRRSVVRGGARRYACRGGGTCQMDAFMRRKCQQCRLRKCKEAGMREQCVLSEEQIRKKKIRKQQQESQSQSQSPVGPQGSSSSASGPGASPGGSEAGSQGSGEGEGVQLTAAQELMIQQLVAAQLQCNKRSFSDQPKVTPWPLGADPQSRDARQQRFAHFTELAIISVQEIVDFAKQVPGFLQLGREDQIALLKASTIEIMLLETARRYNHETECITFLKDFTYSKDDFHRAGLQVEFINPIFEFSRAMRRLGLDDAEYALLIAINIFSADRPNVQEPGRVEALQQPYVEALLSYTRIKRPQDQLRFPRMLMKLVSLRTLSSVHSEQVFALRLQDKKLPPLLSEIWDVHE
# Chain of Bile acid receptor (Homo sapiens) (Q96RI1 whole entry, looked up, the tested form may be a part): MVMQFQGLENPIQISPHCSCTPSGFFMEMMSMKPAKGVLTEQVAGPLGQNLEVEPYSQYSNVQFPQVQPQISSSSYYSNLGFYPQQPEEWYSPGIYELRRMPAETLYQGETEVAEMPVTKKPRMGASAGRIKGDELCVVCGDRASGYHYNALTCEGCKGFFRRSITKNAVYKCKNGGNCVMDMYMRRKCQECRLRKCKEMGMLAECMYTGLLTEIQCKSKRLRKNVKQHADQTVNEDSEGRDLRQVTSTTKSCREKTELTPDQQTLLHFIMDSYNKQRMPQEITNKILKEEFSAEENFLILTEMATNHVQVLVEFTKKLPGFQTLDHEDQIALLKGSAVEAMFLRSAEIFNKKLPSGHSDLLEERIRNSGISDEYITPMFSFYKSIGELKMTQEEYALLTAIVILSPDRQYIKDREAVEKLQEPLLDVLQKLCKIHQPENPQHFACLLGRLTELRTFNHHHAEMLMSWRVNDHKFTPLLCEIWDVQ
# Chain of Steroid hormone receptor ERR1 (Homo sapiens) (P11474 whole entry, looked up, the tested form may be a part): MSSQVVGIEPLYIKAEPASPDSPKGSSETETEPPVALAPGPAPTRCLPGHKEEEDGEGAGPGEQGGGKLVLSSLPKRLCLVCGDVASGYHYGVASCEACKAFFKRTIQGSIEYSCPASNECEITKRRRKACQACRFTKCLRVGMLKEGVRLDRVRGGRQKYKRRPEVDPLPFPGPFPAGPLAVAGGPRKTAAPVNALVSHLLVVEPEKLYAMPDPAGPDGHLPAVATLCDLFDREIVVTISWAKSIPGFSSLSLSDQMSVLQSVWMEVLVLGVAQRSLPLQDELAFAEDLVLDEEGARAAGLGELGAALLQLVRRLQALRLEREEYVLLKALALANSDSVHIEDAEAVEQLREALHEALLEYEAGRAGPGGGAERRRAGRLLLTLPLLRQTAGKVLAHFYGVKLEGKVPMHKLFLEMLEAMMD
# Chain of Hepatocyte nuclear factor 4-alpha (Homo sapiens) (P41235 whole entry, looked up, the tested form may be a part): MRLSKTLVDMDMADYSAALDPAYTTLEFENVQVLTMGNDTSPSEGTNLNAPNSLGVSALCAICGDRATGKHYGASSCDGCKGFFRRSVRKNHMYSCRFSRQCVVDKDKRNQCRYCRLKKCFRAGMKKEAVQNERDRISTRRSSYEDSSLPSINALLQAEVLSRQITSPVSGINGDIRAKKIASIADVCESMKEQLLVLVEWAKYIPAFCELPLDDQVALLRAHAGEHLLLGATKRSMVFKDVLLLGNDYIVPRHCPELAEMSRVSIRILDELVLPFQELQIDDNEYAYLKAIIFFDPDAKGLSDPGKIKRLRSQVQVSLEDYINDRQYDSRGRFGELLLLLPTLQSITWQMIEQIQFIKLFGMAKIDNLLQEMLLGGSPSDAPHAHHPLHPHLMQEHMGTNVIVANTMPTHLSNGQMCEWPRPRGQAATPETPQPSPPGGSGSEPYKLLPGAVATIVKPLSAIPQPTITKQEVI
smiles,measurement,setting,value
CCCCN(CCCC)C(=S)S,outcome,[1],inactive
same,AC50,[2],70.5 µM (active)
same,outcome,[3],inactive
same,outcome,[4],inactive
same,outcome,[5],inactive
same,AC50,[6],100 µM (active)
same,AC50,[7],152 µM (active)
same,outcome,[8],inactive
same,outcome,[9],inactive
CCOP(=S)(OCC)O/N=C(\C#N)c1ccccc1,outcome,[10],inactive
same,outcome,[2],inactive
same,outcome,[11],inactive
same,outcome,[3],inactive
same,outcome,[12],inactive
same,outcome,[13],inactive
same,outcome,[5],inactive
same,outcome,[6],inactive
same,outcome,[7],inactive
same,outcome,[8],inactive
same,outcome,[9],inactive
CC(C)N(C(=O)CCl)c1ccccc1,AC50,[2],47.9 µM (active)
same,outcome,[14],inactive
same,outcome,[12],inactive
same,outcome,[4],inactive
same,outcome,[5],inactive
same,outcome,[15],inactive
same,AC50,[16],149 µM (active)
same,AC50,[6],8.16 µM (active)
same,AC50,[7],49.1 µM (active)
same,AC50,[8],24.3 µM (active)
same,outcome,[9],inactive
N#Cc1ccccc1Cl,outcome,[10],inactive
same,outcome,[2],inactive
same,outcome,[13],inactive
same,outcome,[4],inactive
same,outcome,[5],inactive
same,outcome,[6],inactive
same,outcome,[7],inactive
same,outcome,[8],inactive
CC(=Cc1ccccc1)[N+](=O)[O-],outcome,[1],inactive
same,AC50,[2],11.1 µM (active)
same,outcome,[3],inactive
same,outcome,[17],inactive
same,outcome,[6],inactive
same,outcome,[8],inactive
same,AC50,[9],18.6 µM (active)
C[C@]12CC[C@@H](O)C[C@@H]1CC[C@@H]1[C@@H]2CC[C@]2(C)C(=O)CC[C@@H]12,outcome,[10],inactive
same,outcome,[2],inactive
same,outcome,[18],inactive
same,outcome,[11],inactive
same,outcome,[12],inactive
same,outcome,[19],inactive
same,outcome,[4],inactive
same,outcome,[7],inactive
same,outcome,[8],inactive
same,outcome,[9],inactive
C=CC(Cl)CCl (stereo unspecified),outcome,[2],inactive
same,outcome,[14],inactive
same,outcome,[12],inactive
same,outcome,[13],inactive
same,outcome,[5],inactive
same,outcome,[16],inactive
same,outcome,[6],inactive
same,outcome,[7],inactive
same,outcome,[8],inactive
same,outcome,[9],inactive
